In PubChem BioAssay (Tox21) one finds Potency data, which are given here for seven molecules.

“And” between values parts separate entries of the source, which are not always exact repeats. Identical values can stand only once. Records with an inconclusive call do not appear. A structure can be active in one record and inactive in another. The source made the active and inactive calls. Unless noted, the call rests on the fitted dose curve.

The nature of assay [1]: Nuclear factor erythroid 2-related factor 2/antioxidant responsive element (Nrf2/ARE) small molecule agonists: qHTS cell viability counter screen in human keratinocytes (AID 1919968; active means well fitted curve in the direction sought with a large enough effect in the repeat runs; an effect the other way counts as inactive or inconclusive; further: nearly all actives have a fitted effect of over 55% in size). Summed up: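 CellTiter-Fluor fluorescence, read 1 h after reagent, gave viability in the same wells as the ARE-luciferase assay. KeratinoSens cells (1,500/well) had 23 h compound exposure at 37 C/5% CO2 following 5 h plating.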
On the technique in general: qHTS replaces the single test concentration by a dilution series.

A short description of assay [2]: Nuclear factor erythroid 2-related factor 2/antioxidant responsive element (Nrf2/ARE) small molecule agonists: luciferase reporter gene qHTS assay in human keratinocytes (AID 1919969). Further: nearly all actives have a fitted effect of over 35% in size. Further: potency means the concentration at half of the fitted maximal effect. Background: In a reporter assay the amount or activity of a reporter protein is the signal.
Assay [3] concerns the target Gonadotropin-releasing hormone receptor (Homo sapiens) (UniProt P30968). Kind of assay: Human gonadotropin-releasing hormone receptor (GnRHR) small molecule agonists, calcium flux assay in GnRHR-HEK293 cells (AID 1920063). Further: nearly all actives have a fitted effect of over 35% in size. In outline:
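Agonist mode: compounds at 15 concentrations, in triplicate, went onto calcium dye-loaded GnRHR-HEK293 cells. Intracellular calcium was then followed as 480/540 nm fluorescence at 1 s intervals over 3 min.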

In assay [4] the target is KiSS-1 receptor (Homo sapiens) (UniProt Q969F8). Kind of assay: Human kisspeptin (KISS1R) small molecule agonists, calcium flux assay in KISS1R-HEK293 cells (AID 1920064; active means well fitted curve in the direction sought with a large enough effect in the repeat runs; an effect the other way counts as inactive or inconclusive). In outline:
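Agonist mode: intracellular calcium rise tracked at 1 s intervals over 3 min (480/540 nm) immediately after compound addition to dye-loaded KISS1R-HEK293 stable cells. Each compound tested at 15 concentrations in triplicate.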

Assay [5] is described as follows: G protein-coupled receptor (GPCR) small molecule agonists, calcium flux assay: HEK293 wild type cell line counter screen (AID 1920065). In outline: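 Calcium flux counter screen: compound added in agonist mode at 15 concentrations in triplicate to dye-loaded parental HEK293 cells. Fluorescence (480/540) read kinetically for 3 min; ATP served as positive control.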
For orientation: Calcium assays in cells follow changes in intracellular calcium, usually with a dye or a luminescent sensor.

Assay [6] in a line: p53 small molecule agonists, cell-based qHTS assay with human liver microsomes (AID 1963577).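 Further: p53 response element beta-lactamase reporter cells with liver microsomes plus NADPH.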 In outline:
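Metabolically competent format: test substances, human liver microsomes and NADPH (both 0.5 mg/mL final) incubated with p53RE-bla cells 16 h at 37 C. Beta-lactamase reporter signal then quantified by fluorescence.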

Assay [7] is described as follows: p53 small molecule agonists, cell-based qHTS assay with rat liver microsomes (AID 1963578). Summed up: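 Each plate received p53RE-bla cells, then compound, then rat liver microsomes and NADPH (both 0.5 mg/mL final). Plates were held 16 h at 37 C, and beta-lactamase activity was detected with LiveBLAzer over 2 h.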
Assay [8] can be described thus: p53 small molecule agonists, cell-based qHTS assay with human liver microsomes: qHTS cell viability counter screen (AID 1963579). Further: nearly all actives have a fitted effect of over 45% in size. In outline: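 Tox21 library compounds, delivered from DMSO stocks, were tested on p53RE-bla cells together with 0.5 mg/mL human liver microsomes and 0.5 mg/mL NADPH (final) over 16 h at 37 C; CellTiter-Glo luminescence served as the cytotoxicity measure.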

Assay [9] is described as follows: p53 small molecule agonists, cell-based qHTS assay with rat liver microsomes: qHTS cell viability counter screen (AID 1963580). Further: nearly all actives have a fitted effect of over 45% in size. Summed up:
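Rat liver microsome (0.5 mg/mL final) and NADPH (0.5 mg/mL final) co-incubation with compounds for 16 h at 37 C on HCT-116 p53RE-bla cells; cytotoxicity taken from intracellular ATP luminescence.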

A short description of assay [10]: p53 small molecule agonists, cell-based qHTS assay: qHTS cell viability counter screen (AID 1963581). Further: nearly all actives have a fitted effect of over 45% in size. Further: potency means the concentration at half of the fitted maximal effect. In outline:
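Counter screen read by CellTiter-Glo luminescence (ATP content, 30 min at room temperature), run in the same wells as the beta-lactamase reporter read. HCT-116 p53RE-bla cells saw compounds for 16 h at 37 C.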

Assay [11] in a line: p53 small molecule agonists, cell-based qHTS assay (AID 1963582; active means well fitted activation curve with a large enough effect in the signal ratio in the repeat runs, not every such curve was filed as active; the % refers to the signal ratio). Summed up: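 Read-out is beta-lactamase FRET fluorescence after 2 h at room temperature with LiveBLAzer B/G substrate. p53 response element-bla cells were treated 16 h at 37 C with compounds in DMSO, added 5 h after seeding.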
For assay [12], the target named is 5-hydroxytryptamine receptor 2A (Homo sapiens) (UniProt P28223). In words: 5-hydroxytryptamine receptor 2A (HTR2A) small molecule antagonists, cell-based qHTS assay (AID 1963586). Further: nearly all actives have a fitted effect of over 45% in size. Further: potency means the concentration at half of the fitted maximal effect. Summed up: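 CHO cells stably expressing human HTR2A were plated for 18 h at 37 C, then loaded with calcium dye for 1 h. Compounds were preincubated 5 min at room temperature before DOI (4 nM solution) was added. Kinetic fluorescence was read for 3 min.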

For assay [13] the target is unchanged. Kind of assay: 5-hydroxytryptamine receptor 2A (HTR2A) small molecule agonists, cell-based qHTS assay (AID 1963587). Further: nearly all actives have a fitted effect of over 30% in size. In outline:
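Kinetic calcium-flux fluorescence (2 min, 1 sec intervals) after compound addition in agonist mode. HTR2A-CHO cells were cultured 18 h, then dye-loaded 1 h at 37 C.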

Assay [14] concerns the target Muscarinic acetylcholine receptor M1 (Homo sapiens) (UniProt P11229). In words: Cholinergic receptor muscarinic 1 (CHRM1) small molecule antagonists, cell-based qHTS assay (AID 1963588). Further: nearly all actives have a fitted effect of over 40% in size. In outline:
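Compounds were tested at 15 concentrations in three independent runs. Dye-loaded CHRM1-CHO cells were exposed 5 min at room temperature before stimulation by acetylcholine added at 50nM. Intracellular calcium was read kinetically on FDSS for 3 min.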

Assay [15] is described as follows: cAMP Responsive Elements (CRE) small molecule antagonists, cell-based qHTS assay (AID 1963591; active means well fitted inhibition curve with a large enough effect in the signal ratio in the repeat runs, not every such curve was filed as active; the % refers to the signal ratio). In outline:
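Antagonist mode: compounds are added alongside the adenylyl cyclase activator NKH477 (0.25 uM final) to CRE-bla HEK293T cells for 3 h. LiveBLAzer FRET substrate, 2 h at room temperature, reports bla expression.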

For assay [16], the target named is Beta-2 adrenergic receptor (Homo sapiens) (UniProt P07550). Kind of assay: Adrenergic beta2 receptor (ADRB2) small molecule antagonists, cell-based qHTS assay (AID 1963592). Further: series mostly up to about 92 µM; nearly all actives have a fitted effect of over 50% in size. Summed up:
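Assay format: CHO-ADRB2 cells, 18-20hr seeding at 37C/5% CO2, then compound plus 1nM isoproterenol agonist mix for 0.5hr RT. Homogeneous time-resolved fluorescence cAMP detection after 1hr, expressed as 665/615 nm ratio.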

The target is the same in assay [17]. Kind of assay: Adrenergic beta2 receptor (ADRB2) small molecule agonists, cell-based qHTS assay (AID 1963593).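 Further: CHO cells stably overexpressing human ADRB2.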 Summed up:
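CHO cells stably over-expressing ADRB2 were plated overnight at 37C, then dosed with compounds plus a stimulation mix containing 100uM IBMX and 25uM Ro-20-1724 for 0.5hr at room temperature. cAMP was measured by HTRF competition, 1hr.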

Assay [18] deals with D(2) dopamine receptor (Homo sapiens) (UniProt P14416). In words: Dopamine D2 receptor (DRD2) small molecule antagonists, cell-based qHTS assay (AID 1963595; active means well fitted inhibition curve with a large enough effect in the signal ratio in the repeat runs, with a control signal flat; the % refers to the signal ratio). In outline: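 Human DRD2 antagonist qHTS measuring cAMP by HTRF. The cells are exposed to compound for 10 min, then to NKH477 (200 nM) and quinpirole (12 nM) for 30 min at RT, with Ro20-1724 (0.1 mM) present throughout.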

Assay [19] can be described thus: cAMP Responsive Elements (CRE) small molecule agonists, cell-based qHTS assay (AID 1963590). Summed up:
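Agonist mode: compound added to CRE-bla HEK 293T cells (2,000/well, 18 h after plating) for 3 h at 37 C/5% CO2. Reporter activity detected via FRET beta-lactamase substrate, 2 h room-temperature loading.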

Assay [20] concerns the target D(2) dopamine receptor (Homo sapiens) (UniProt P14416). In words: Dopamine D2 receptor (DRD2) small molecule agonists, cell-based qHTS assay (AID 1963594). Further: nearly all actives have a fitted effect of over 35% in size. Summed up:
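cAMP accumulation in DRD2-HEK293 cells measured by HTRF after 1 h detection; compounds added 10 min before NKH477 (200nM […]) forskolin-analogue stimulation, 30 min at room temperature, with Ro20-1724 present at 0.1 mM final.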

Beta-2 adrenergic receptor (Homo sapiens), sequence (P07550 whole entry, looked up): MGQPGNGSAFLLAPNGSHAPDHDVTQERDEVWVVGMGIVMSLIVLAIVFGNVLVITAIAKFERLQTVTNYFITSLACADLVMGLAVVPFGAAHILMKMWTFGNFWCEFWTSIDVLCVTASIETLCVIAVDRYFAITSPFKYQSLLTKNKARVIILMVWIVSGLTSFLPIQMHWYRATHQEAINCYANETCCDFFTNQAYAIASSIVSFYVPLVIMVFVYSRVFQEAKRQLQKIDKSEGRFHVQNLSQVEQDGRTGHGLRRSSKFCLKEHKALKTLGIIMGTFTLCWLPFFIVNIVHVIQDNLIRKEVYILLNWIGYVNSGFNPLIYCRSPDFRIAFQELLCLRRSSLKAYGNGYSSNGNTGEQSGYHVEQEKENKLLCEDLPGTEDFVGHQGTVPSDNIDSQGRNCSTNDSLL
Muscarinic acetylcholine receptor M1 (Homo sapiens), sequence (P11229 whole entry, looked up): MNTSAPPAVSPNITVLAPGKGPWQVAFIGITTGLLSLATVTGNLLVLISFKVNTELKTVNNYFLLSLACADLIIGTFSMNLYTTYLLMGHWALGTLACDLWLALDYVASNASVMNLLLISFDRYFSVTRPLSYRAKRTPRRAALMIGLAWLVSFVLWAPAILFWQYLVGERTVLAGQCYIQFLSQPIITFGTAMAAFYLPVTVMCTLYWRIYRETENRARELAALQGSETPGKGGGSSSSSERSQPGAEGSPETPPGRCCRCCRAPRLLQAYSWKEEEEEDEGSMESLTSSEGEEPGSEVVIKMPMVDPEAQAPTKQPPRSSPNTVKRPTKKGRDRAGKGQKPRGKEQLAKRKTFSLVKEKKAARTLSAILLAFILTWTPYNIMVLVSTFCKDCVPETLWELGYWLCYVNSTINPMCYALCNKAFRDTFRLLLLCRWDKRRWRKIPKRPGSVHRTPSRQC
D(2) dopamine receptor (Homo sapiens), sequence (P14416 whole entry, looked up): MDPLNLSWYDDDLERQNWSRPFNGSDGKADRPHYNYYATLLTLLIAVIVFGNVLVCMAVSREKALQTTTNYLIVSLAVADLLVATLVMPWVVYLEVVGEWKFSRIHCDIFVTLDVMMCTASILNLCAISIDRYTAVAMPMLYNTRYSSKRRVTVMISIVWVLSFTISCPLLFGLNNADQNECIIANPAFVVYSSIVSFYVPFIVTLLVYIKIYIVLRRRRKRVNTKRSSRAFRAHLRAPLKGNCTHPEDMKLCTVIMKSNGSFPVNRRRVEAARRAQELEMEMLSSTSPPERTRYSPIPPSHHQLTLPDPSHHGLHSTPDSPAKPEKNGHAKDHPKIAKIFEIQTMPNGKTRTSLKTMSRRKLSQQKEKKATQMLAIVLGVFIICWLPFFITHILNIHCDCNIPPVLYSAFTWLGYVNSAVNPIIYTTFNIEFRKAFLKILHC
5-hydroxytryptamine receptor 2A (Homo sapiens), sequence (P28223 whole entry, looked up): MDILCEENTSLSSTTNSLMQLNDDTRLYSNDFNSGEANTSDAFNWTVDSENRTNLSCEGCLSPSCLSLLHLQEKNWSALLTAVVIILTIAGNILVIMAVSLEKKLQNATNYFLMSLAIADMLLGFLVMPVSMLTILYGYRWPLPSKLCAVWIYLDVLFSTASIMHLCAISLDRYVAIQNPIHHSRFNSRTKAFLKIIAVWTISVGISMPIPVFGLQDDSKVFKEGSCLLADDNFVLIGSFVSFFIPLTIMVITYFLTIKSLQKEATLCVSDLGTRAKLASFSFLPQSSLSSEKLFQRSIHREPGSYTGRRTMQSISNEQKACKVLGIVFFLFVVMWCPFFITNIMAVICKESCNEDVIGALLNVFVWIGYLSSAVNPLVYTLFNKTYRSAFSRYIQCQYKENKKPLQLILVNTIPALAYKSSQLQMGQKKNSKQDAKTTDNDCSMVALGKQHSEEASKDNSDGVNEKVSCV
Gonadotropin-releasing hormone receptor (Homo sapiens), sequence (P30968 whole entry, looked up): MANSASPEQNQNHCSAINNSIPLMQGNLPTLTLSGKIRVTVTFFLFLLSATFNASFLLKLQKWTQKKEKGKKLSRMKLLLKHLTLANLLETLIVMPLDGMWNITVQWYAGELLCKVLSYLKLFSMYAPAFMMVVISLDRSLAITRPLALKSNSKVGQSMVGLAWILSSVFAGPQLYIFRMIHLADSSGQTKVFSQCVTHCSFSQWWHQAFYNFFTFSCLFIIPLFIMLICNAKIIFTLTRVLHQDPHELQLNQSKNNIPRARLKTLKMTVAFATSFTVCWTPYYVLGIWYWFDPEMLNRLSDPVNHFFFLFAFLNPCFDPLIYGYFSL
KiSS-1 receptor (Homo sapiens), sequence (Q969F8 whole entry, looked up): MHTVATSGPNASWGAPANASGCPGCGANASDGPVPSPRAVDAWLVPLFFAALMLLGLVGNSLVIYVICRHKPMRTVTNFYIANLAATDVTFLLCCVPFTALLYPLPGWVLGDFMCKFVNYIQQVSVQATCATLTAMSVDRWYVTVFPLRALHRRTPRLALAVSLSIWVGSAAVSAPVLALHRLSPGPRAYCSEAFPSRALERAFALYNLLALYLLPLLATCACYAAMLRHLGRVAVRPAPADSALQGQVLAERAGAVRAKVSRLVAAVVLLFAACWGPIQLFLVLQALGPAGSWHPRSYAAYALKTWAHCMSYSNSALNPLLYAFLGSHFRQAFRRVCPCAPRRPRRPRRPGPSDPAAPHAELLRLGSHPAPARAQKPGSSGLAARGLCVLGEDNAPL

In the case of `CC(=O)C1=C(C)[C@@H]2C[C@@]3(C1)[C@H](C)CC[C@H]3C2(C)C`, the Potency entry in assay [1], in [2], in assay [3], in [4], in [5] and in assay [6] was “inactive” each time. For the same molecule, the Potency entry in assay [7], in assay [8], in assay [9], in assay [10], in assay [11] and in [12] was “inactive” each time. In addition, the Potency result in assay [13], in [14], in [15], in assay [16], in assay [17] and in assay [18] was “inactive” throughout.
`O=C(OCCOCCOC(=O)c1ccccc1)c1ccccc1`: the Potency entry in [1], in [2], in assay [3], in [4], in assay [5] and in assay [6] was “inactive” in each case. Besides, the Potency result in assay [7], in assay [8], in [9], in [10], in assay [11] and in assay [13] was “inactive” in each case. Also, the Potency entry in [19], in assay [15], in [16] and in assay [20] was “inactive” in each case. Also, the Potency result in [12] is “inactive and 7.5 nM (active)”.
For `COC(=O)/C=C\C(=O)OC`, the Potency result in assay [1], in assay [2], in assay [3], in assay [4], in assay [5] and in assay [6] was “inactive” throughout. Moreover, the Potency result in [7], in [8], in assay [9], in assay [10], in assay [11] and in [12] was “inactive” in each case. Besides, the Potency entry in [14], in [19], in assay [15], in assay [16], in [17] and in [20] was “inactive” throughout. For the same molecule, the Potency result in assay [18] was “inactive”.
As to `Clc1cc(Cl)c(Cl)cc1Cl`, the Potency result in assay [1], in assay [2], in [3], in [4], in assay [5] and in assay [6] was “inactive” each time. Further, the Potency entry in assay [7], in assay [8], in assay [9], in [11], in assay [12] and in assay [14] was “inactive” in each case. Moreover, the Potency entry in assay [19], in assay [15], in assay [16], in [17], in assay [20] and in [18] was “inactive” throughout. Also, the Potency entry in assay [10] is “inactive and 16.2 µM (active)”.
Consider `C=CC(=O)OCCC(=O)O`, for which the Potency entry in assay [1], in assay [2], in [3], in assay [4], in [5] and in assay [6] was “inactive” throughout. In addition, the Potency entry in assay [7], in [8], in assay [9], in assay [10], in [11] and in assay [12] was “inactive” each time. Moreover, the Potency result in [13], in [15], in [16], in assay [17], in assay [20] and in assay [18] was “inactive” each time.
In the case of `CCCCCCCC(=O)OCC(COC(=O)CCCCCCC)OC(=O)CCCCCCC`, the Potency entry in assay [1], in assay [2], in [3], in assay [4], in assay [5] and in assay [6] was “inactive” throughout. Besides, the Potency entry in assay [7], in assay [8], in [9], in assay [10], in assay [11] and in assay [13] was “inactive” throughout. In addition, the Potency entry in assay [19], in [15], in assay [16], in assay [17], in assay [20] and in assay [18] was “inactive” throughout.
With `COc1ccc(C(=O)c2ccccc2)c(O)c1`, the Potency result in assay [1], in [3], in assay [4], in [5], in assay [6] and in [7] was “inactive” throughout. Moreover, the Potency entry in assay [8], in assay [9], in [10], in assay [11], in [13] and in [14] was “inactive” each time. For the same molecule, the Potency entry in [15], in assay [16], in assay [17], in assay [20] and in assay [18] was “inactive” each time. Also, the Potency result in [2] is “inactive and 54.5 µM (active)”.
